Results filed as inconclusive are left out. Calls of active or inactive are those of the source. Unless noted, the call rests on the fitted dose curve; in most records, active means well fitted curve in the direction sought with a large enough effect in the repeat runs; inconclusive means weak or mixed curves; inactive means no such curve, though single readings can be large; an effect the other way counts as inactive or inconclusive.
Experiments:
[1] = qHTS assay to identify small molecule antagonists of the glucocorticoid receptor (GR) signaling pathway - cell viability counter screen (AID 720693); further: nearly all actives have a fitted effect of over 55% in size
[2] = qHTS assay for identifying genotoxic compounds that show differential cytotoxicity against isogenic chicken DT40 cell lines with known DNA damage response pathways - wild type cell line (AID 743012); further: nearly all actives have a fitted effect of over 60% in size
How it was run: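 Endpoint: CellTiter-Glo luminescence, 30 min RT. Cells: wild type DT40, 300/well. Exposure: compounds in DMSO, 40 h, 37 C/5% CO2, after ~0.5 h pre-incubation.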

[3] = qHTS assay for identifying genotoxic compounds that show differential cytotoxicity against isogenic chicken DT40 cell lines with known DNA damage response pathways - Rev3 mutant cell line (AID 743014); further: nearly all actives have a fitted effect of over 55% in size
[4] = qHTS assay to identify small molecule antagonists of the androgen receptor (AR) signaling pathway - cell viability counter screen (AID 743033; further: nearly all actives have a fitted effect of over 45% in size)
[5] = qHTS assay to identify small molecule antagonists of the androgen receptor (AR) signaling pathway using the MDA cell line - cell viability counter screen (AID 743041; further: nearly all actives have a fitted effect of over 45% in size)
How it was run: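 Using the breast carcinoma line MDA-kb2 AR-luc, test chemicals were co-incubated with R1881 for 16 h; CellTiter-Fluor reagent, added at 15.5 h, provided a fluorescence measure of live cells.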

[6] = qHTS assay to identify small molecule antagonists of the estrogen receptor alpha (ER-alpha) signaling pathway - cell viability counter screen (AID 743074; calls by dose curve; further: nearly all actives have a fitted effect of over 45% in size)
[7] = qHTS assay to identify small molecule antagonists of the estrogen receptor alpha (ER-alpha) signaling pathway using the BG1 cell line - cell viability counter screen (AID 743081);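 further: compound given together with 17beta-estradiol as the ER stimulus; series mostly up to about 70 µM; nearly all actives have a fitted effect of over 45% in size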
Aromatase (Homo sapiens) = Aromatase (Homo sapiens) (UniProt P11511); assay: qHTS assay to identify aromatase inhibitors (AID 743083); further: series mostly up to about 70 µM; nearly all actives have a fitted effect of over 55% in size
Chain of Aromatase (Homo sapiens) (P11511 whole entry, looked up): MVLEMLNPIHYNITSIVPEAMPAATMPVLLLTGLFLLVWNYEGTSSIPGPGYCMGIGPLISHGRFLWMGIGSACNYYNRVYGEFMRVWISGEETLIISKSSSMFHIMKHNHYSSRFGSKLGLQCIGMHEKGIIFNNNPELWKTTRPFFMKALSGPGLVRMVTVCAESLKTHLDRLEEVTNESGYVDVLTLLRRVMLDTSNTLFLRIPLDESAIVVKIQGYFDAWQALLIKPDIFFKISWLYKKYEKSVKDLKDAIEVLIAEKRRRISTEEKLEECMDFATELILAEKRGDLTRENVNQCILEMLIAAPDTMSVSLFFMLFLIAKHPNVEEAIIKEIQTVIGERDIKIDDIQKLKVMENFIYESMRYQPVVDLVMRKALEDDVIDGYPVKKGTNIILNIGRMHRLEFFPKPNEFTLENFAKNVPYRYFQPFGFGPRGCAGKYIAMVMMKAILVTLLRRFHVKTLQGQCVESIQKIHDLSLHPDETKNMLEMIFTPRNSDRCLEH

[8] = qHTS assay for identifying genotoxic compounds that show differential cytotoxicity against isogenic chicken DT40 cell lines with known DNA damage response pathways - Rad54/Ku70 mutant cell line (AID 743015); further: nearly all actives have a fitted effect of over 60% in size
[9] = qHTS assay to identify small molecule antagonists of the thyroid receptor (TR) signaling pathway - cell viability counter screen (AID 743064); further: nearly all actives have a fitted effect of over 50% in size
How it was run: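 Fluorescence from CellTiter-Fluor, added after 23.5 h exposure at 37 °C, reported viability of GH3.TRE-Luc cells co-treated with compound and 1 nM T3. Measured in the same wells as the luciferase TR readout.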

[10] = tested on: thyroid hormone receptor (rat, GH3 cells); assay: qHTS assay to identify small molecule agonists of the thyroid receptor (TR) signaling pathway (AID 743066; calls by dose curve)
[11] = target: Estrogen receptor (Homo sapiens) (UniProt P03372); assay: qHTS assay to identify small molecule antagonists of the estrogen receptor alpha (ER-alpha) signaling pathway (AID 743069; active means well fitted curve in the direction sought with a large enough effect in the signal ratio in the repeat runs, not every such curve was filed as active; the % refers to the signal ratio)
Chain of Estrogen receptor (Homo sapiens) (P03372 whole entry, looked up): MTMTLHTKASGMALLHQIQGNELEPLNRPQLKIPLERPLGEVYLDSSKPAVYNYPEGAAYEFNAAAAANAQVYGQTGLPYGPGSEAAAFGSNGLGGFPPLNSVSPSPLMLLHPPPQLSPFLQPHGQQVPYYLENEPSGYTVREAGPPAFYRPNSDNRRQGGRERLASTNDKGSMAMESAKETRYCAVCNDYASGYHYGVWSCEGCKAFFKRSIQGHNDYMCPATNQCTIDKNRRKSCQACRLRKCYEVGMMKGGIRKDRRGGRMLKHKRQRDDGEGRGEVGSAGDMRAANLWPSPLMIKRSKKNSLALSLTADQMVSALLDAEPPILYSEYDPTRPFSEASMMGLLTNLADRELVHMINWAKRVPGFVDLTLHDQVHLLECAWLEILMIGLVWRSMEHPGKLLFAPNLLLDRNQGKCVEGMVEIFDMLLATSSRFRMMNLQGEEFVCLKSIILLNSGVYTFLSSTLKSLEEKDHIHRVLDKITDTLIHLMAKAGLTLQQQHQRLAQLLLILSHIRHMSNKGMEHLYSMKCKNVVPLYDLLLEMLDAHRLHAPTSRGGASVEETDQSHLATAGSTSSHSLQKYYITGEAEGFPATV
How it was run: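 Fluorescence intensity from a beta-lactamase FRET substrate served as the read-out. Cells: HEK293 with stably integrated ER-alpha-UAS-bla reporter. Agonist 17beta-estradiol was co-added with compounds; incubation 18 hr at 37C, substrate 2 hr at room temperature.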

[12] = target: Estrogen receptor (Homo sapiens) (UniProt P03372); assay: qHTS assay to identify small molecule agonists of the estrogen receptor alpha (ER-alpha) signaling pathway (AID 743075; calls by dose curve)
[13] = target: Estrogen receptor (Homo sapiens) (UniProt P03372); assay: qHTS assay to identify small molecule agonists of the estrogen receptor alpha (ER-alpha) signaling pathway using the BG1 cell line (AID 743079); further: nearly all actives have a fitted effect of over 20% in size; further: potency means the concentration at half of the fitted maximal effect
[14] = qHTS assay to identify small molecule antagonists of the estrogen receptor alpha (ER-alpha) signaling pathway using the BG1 cell line (AID 743080; calls by dose curve;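 further: BG1 cells stimulated with 17beta-estradiol alongside compound; series mostly up to about 70 µM; nearly all actives have a fitted effect of over 25% in size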)
How it was run: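 Luminescence from a 4×ERE-luciferase reporter in BG1-Luc-4E2 cells served as read-out. Cells, pre-cultured 5 days in stripped-serum phenol-red-free medium, were exposed to compound with 17beta-estradiol co-stimulation for 21.5 h at 37 C.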

[15] = target: Androgen receptor (Homo sapiens) (UniProt P10275); assay: qHTS assay to identify small molecule antagonists of the androgen receptor (AR) signaling pathway (AID 743035; active means well fitted inhibition curve with a large enough effect in the signal ratio in the repeat runs, not every such curve was filed as active; the % refers to the signal ratio)
Chain of Androgen receptor (Homo sapiens) (P10275 whole entry, looked up): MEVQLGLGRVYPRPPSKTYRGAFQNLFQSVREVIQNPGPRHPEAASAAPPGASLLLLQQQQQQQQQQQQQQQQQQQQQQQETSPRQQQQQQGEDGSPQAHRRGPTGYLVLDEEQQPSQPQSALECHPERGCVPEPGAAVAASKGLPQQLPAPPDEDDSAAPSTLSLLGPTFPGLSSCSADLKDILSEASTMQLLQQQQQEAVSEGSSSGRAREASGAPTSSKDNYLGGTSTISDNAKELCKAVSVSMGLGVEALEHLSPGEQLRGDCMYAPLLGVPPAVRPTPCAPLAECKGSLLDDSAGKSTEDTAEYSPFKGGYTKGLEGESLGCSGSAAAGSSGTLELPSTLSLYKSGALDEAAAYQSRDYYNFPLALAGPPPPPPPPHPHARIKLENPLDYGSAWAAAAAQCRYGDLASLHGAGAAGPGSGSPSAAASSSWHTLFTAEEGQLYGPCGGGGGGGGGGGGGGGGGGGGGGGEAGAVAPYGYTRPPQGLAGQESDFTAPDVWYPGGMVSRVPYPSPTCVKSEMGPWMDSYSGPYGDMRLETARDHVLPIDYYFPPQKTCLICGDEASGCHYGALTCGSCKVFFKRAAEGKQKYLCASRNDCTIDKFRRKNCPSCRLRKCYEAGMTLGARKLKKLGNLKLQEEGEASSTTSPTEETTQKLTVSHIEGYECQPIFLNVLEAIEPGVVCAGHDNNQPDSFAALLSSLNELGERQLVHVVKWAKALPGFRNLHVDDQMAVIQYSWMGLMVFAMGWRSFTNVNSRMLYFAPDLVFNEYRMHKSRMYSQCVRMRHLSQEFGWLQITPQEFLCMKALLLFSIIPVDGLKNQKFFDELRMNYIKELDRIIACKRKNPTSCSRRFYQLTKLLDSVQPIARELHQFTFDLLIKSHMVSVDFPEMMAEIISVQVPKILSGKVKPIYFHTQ
How it was run: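 R1881 agonist challenge of a HEK293 UAS-beta-lactamase AR reporter line in the presence of compound (16 h, 37C); signal taken as FRET fluorescence after 2 h with LiveBLAzer B/G substrate at room temperature.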

[16] = target: Androgen receptor (Homo sapiens) (UniProt P10275); assay: qHTS assay to identify small molecule agonists of the androgen receptor (AR) signaling pathway using the MDA cell line (AID 743040; further: nearly all actives have a fitted effect of over 20% in size)
How it was run: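 Stable MMTV-luciferase reporter in MDA-kb2 cells; note the promoter carries GR as well as AR response elements. 16 h compound treatment, 37C, 0% CO2; ONE-Glo luminescence endpoint.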

[17] = target: Androgen receptor (Homo sapiens) (UniProt P10275); assay: qHTS assay to identify small molecule antagonists of the androgen receptor (AR) signaling pathway using the MDA cell line (AID 743042; further: nearly all actives have a fitted effect of over 55% in size)
How it was run: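 Antagonist mode: compounds plus R1881 agonist added to MDA-kb2 AR-luc cells, incubated 16 h at 37C. Luciferase reporter luminescence quantified, with multiplexed CellTiter-Fluor readout for cell viability.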

[18] = qHTS assay to identify small molecule antagonists of the thyroid receptor (TR) signaling pathway (AID 743065)
How it was run: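 Antagonism measured as loss of luciferase signal in GH3 cells stably carrying a TRE-luciferase reporter, co-treated with compound and T3 (1 nM final) for 23.5 h at 37 C. Viability was read in the same well by CellTiter-Fluor.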

Measured: Potency

N[C@@H](CCC(=O)N[C@@H](CS)C(=O)NCC(=O)O)C(=O)O
inactive: [1] | [2] | [3] | [4] | [5] | [6] | [7] | Aromatase (Homo sapiens)

CCCCOCCOC(=O)COc1nc(Cl)c(Cl)cc1Cl
not listed: [3] | [15] | [16] | [17] | [18]
inactive: all other assays above

CC(C(=O)O)c1ccc2c(c1)CC(=O)c1ccccc1S2 (centres undefined)
not listed: [3] | [7] | [18]
inactive: all other assays above

CN(C)c1ccc(C=O)cc1
active: [13] 54.5 µM
not listed: [3] | [15] | [16] | [17]
inactive: all other assays above

CC(COC(C)(C)C)OCCCO (centres undefined)
inactive: [1] | [2] | [8] | [4] | [5] | [9] | [18] | [6] | [7] | Aromatase (Homo sapiens)

CCCCOC(=O)c1ccccc1
active: [13] 34.4 µM
not listed: [3] | [9] | [10] | [18]
inactive: all other assays above

NCCS
not listed: [3] | [11] | [12] | [13] | [14] | [15] | [16] | [17]
inactive: all other assays above

C=CC(OCC)OCC
not listed: [3] | [11] | [12] | [13] | [14] | [15] | [16] | [17]
inactive: all other assays above

Cc1ccc(S(=O)(=O)O)c(C)c1
not listed: [3] | [10] | [15] | [16] | [17] | [18]
inactive: all other assays above

C=C(C)C(=O)OCC(C)(C)COC(=O)C(=C)C
not listed: [3] | [15] | [16] | [17]
inactive: all other assays above

CN(C)C(=O)CNC(=O)Cc1ccccc1
not listed: [3] | [7] | [15] | [16] | [17]
inactive: all other assays above

CCOC(=O)[C@H](CCc1ccccc1)N[C@@H](C)C(=O)N1C(=O)N(C)C[C@H]1C(=O)O
not listed: [3] | [7] | [15] | [16] | [17]
inactive: all other assays above

CCCCCCOC(=O)CC
not listed: [3] | [9] | [15] | [16] | [17]
inactive: all other assays above

CCOC(=O)c1ncn2c1CN(C)C(=O)c1cc(F)ccc1-2
not listed: [3] | [18]
inactive: all other assays above

CN(C)CCOCCO
not listed: [3] | [15] | [16] | [17]
inactive: all other assays above

Cc1ccc2c(c1)OCC(=O)CO2
not listed: [3] | [13] | [15] | [16] | [17] | [18]
inactive: all other assays above

O=S(=O)(O)c1ccc2cc(O)c(S(=O)(=O)O)cc2c1
not listed: [3] | [6] | [15] | [16] | [17]
inactive: all other assays above
